In PubChem BioAssay (NCATS) one finds max response data, which are given here for 40 compounds.

The structures appear in SMILES notation. Values joined by “and” are separate entries in the source; they are usually repeats but may differ in a detail not shown here. Equal entries are not always repeated. Results filed as inconclusive are left out. A number with no mark means an inactive call. Calls follow the shape of the dose curve; as a rule, active = well fitted curve in the direction sought with a large enough effect; inconclusive = small, poorly fitted or top-dose-only effect, or another doubt; inactive = no such curve, though single readings can be large or run the other way. Where a SMILES comes first, the peptide text is derived from it. Bridges are numbered along the chain shown (N, C = ends). [ ]: non-standard residue; d: D form. Orn = NCCC[C@H](N)C(=O)O; Mpa = O=C(O)CCS
% is scaled to controls: 0 for no effect and ±100 for the full control effect.

This assay can be described thus: qHTS Assay for Identifying Gametocytocidal Compounds (AID 743244).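 Also: actives lower the fluorescent signal which means gametocytes are killed.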 The conditions noted are these: P. falciparum 3D7 stage III-V gametocytes, alamarBlue, 72 h; max response: hits give low values. From the text: Malaria cases and deaths have dropped 50% in 29 countries since 2000 due to the combined effects of long-lasting insecticidal bednets, indoor residual spraying, and artemisinin-based combination therapies (ACTs). This success has raised hopes for malaria eradication and consequently stimulated interest in developing new reagents that block gametocyte transmission such as novel and safe gametocytocidal drugs. However, previous drug development efforts have focused primarily on the asexual parasites that cause symptoms, but not malaria transmission. Consequently, patients can remain infectious for weeks after the clearance of asexual parasites and clinical symptoms. To be transmitted from person to person via a mosquito, the parasites must switch from asexual to sexual development and produce male and female gametocytes. Malaria gametocytes consist of five stages (I, II, III, IV and V). The late stage gametocytes (III, IV and V) are difficult to be cultured in vitro and the long lifespan of mature gametocytes allows them being transmitted from host to mosquitoes unless they are completely eliminated by gametocytocidal agents. To identify gametocytocidal compounds which are capable of killing late stage P. falciparum gametocytes, a high throughput gametocyte viability assay was employed. This assay uses oxidoreduction indicator, alamarBlue, as a general measure of metabolic activity of gametocytes. Within live cells, the nonfluorescent resazurin is reduced to resorufin, a bright red fluorescence dye. Fluorescence decreases upon treatment of gametocytocidal compounds. P. falciparum gametocyte (3D7 strain) was used in this study.
The 1536-well gametocycidal viability assay was based on the previous method of Tanaka et al. Stage III-V gametocytes were tested against three compound libraries, including 4265 compounds from NCGC pharmaceutical collection, 400 from Malaria Box library, and 550 from an internal collection of kinase inhibitors. Briefly, 2.5 ul/well incomplete medium was dispensed into each well of 1,536-well plates using the Multidrop Combi followed by 23 nl compound transferring using the NX-TR Pintool (WAKO Scientific Solutions, San Diego, CA). Then, 2.5 ul/well of gametocytes was dispensed with a seeding density of 20,000 cells/well using the Multidrop Combi. The assay plates were incubated for 72 h at 37C with 5% CO2. After addition of 5 ul/well of 2X AlamarBlue dye (Life Technologies, cat. no. DAL1100), the plates were incubated for 24 h at 37C with 5% CO2 and then were read in a fluorescence detection mode (Ex = 525 nm, Em = 598 nm) on a ViewLux plate reader (PerkinElmer).
With `CCCC(=O)N1CCCN(c2nc(N)c3cc(OC)c(OC)cc3n2)CC1`, the max response was 16.2%.

For the compound `O=P(O)(O)C(Sc1ccc(Cl)cc1)P(=O)(O)O`, the max response was 17.7%.

As for `NC(=O)C[C@@H](N)C(=O)O`, the max response was -9.98%.

On to `C/C=C(/CC[C@@H](C)[C@H]1CC[C@H]2C3=CC[C@H]4[C@H](C)[C@@H](O)CC[C@]4(C)[C@H]3CC[C@]12C)C(C)C`, for which the max response is -5.29%.

Take `COc1ccc(C(=O)Nc2ccccc2CCC2CCCCN2C)cc1` (stereo not given): the max response is 14.2%.

As to `CCOc1ccc(C[C@H]2NC(=O)CCSSC[C@@H](C(=O)N3CCC[C@H]3C(=O)N[C@@H](CCCN)C(=O)NCC(N)=O)NC(=O)[C@H](CC(N)=O)NC(=O)[C@H]([C@@H](C)O)NC(=O)[C@H]([C@@H](C)CC)NC2=O)cc1` ([Mpa][dY](Et)ITNCP[Orn]G-NH2; disulfide 1-6), the max response was 12.3%.

For the compound `CCCC(CCC)C(N)=O`, the max response is -4.93%.

Consider `CCC[C@@]1(CCc2ccccc2)CC(O)=C([C@H](CC)c2cccc(NS(=O)(=O)c3ccc(C(F)(F)F)cn3)c2)C(=O)O1`, for which the max response is 14.3%.

Turning to `C/C(=C(/CCO)SSCC1CCCO1)N(C=O)Cc1cnc(C)nc1N` (stereo not given), the max response was 4.64% and -7.81%.

On to `NCCCC[C@H](NC(=O)[C@@H]1CCCN1C(=O)[C@@H]1CSSC[C@H](N)C(=O)N[C@@H](Cc2ccc(O)cc2)C(=O)N[C@@H](Cc2ccccc2)C(=O)N[C@@H](CCC(N)=O)C(=O)N[C@@H](CC(N)=O)C(=O)N1)C(=O)NCC(N)=O`, for which the max response was -14.9% and -14.7%.

Turning to `O=C(O)c1ccccc1[O-].O=C(O)c1ccccc1[O-].[Zn+2]`, the max response was 3.06%.

With `CO[C@@H]1[C@@H](O[C@@H]2O[C@H](C)[C@@H](O[C@H]3C[C@@](C)(O)[C@@H](OC(=O)CC(C)C)[C@H](C)O3)[C@H](N(C)C)[C@H]2O)[C@@H](CC=O)C[C@@H](C)[C@@H](O)/C=C/C=C/C[C@@H](C)OC(=O)C[C@H]1O`, the max response is 4.51% and 4.66%.

Take `NCCCC[C@H](NC(=O)[C@@H]1CCCN1C(=O)[C@@H]1CSSC[C@H](NC(=O)CNC(=O)CNC(=O)CN)C(=O)N[C@@H](Cc2ccc(O)cc2)C(=O)N[C@@H](Cc2ccccc2)C(=O)N[C@@H](CCC(N)=O)C(=O)N[C@@H](CC(N)=O)C(=O)N1)C(=O)NCC(N)=O` (H-GGGCYFQNCPKG-NH2; disulfide 4-9): the max response was -2%.

Regarding `C[N+](C)(CCCCCC[N+](C)(C)C1c2ccccc2-c2ccccc21)C1c2ccccc2-c2ccccc21`, the max response is -0.956%.

Turning to `CC(=O)[C@@]1(O)CC[C@H]2[C@@H]3C=C(Cl)C4=CC(=O)CC[C@]4(C)[C@H]3CC[C@@]21C`, the max response is -4.61%.

For `CN1CCN(C2=Nc3ccccc3Cc3ccccc32)CC1`, the max response is 2.36%.

As for `O=c1[nH]cnc2[nH]cc(CN3CCCCC3)c12`, the max response is 10.8%.

Turning to `COC1=C(C(=O)O)N2C(=O)[C@@H](NC(=O)[C@H](N)C3=CCC=CC3)[C@H]2SC1`, the max response was -12.6%.

In the case of `O=C(O)CC(O)(CC(=O)O)C(=O)O`, the max response was -12%.

On to `CCOC(=O)Nc1ccc2c(c1)N(C(=O)CN(C)C)c1ccccc1CC2`, for which the max response is 6.79%.

Turning to `CS(=O)(=O)NC(=O)CCC/C=C\C[C@H]1C(=O)C[C@@H](O)[C@@H]1/C=C/[C@H](O)COc1ccccc1`, the max response is -11.4%.

With `CO[C@H]1[C@@H](O)[C@H](N)[C@@H](O[C@H]2O[C@H]([C@H](C)N)CC[C@H]2N)[C@H](O)[C@@H]1N(C)C(=O)CN`, the max response is 15.1%.

With `NNc1nnc(Cc2ccncc2)c2ccccc12`, the max response was 1.86%.

In the case of `NCCC(=O)[N-][C@@H](Cc1cnc[nH]1)C(=O)O.[Zn]`, the max response is 14.2%.

With `CC#CCC(C)[C@H](O)/C=C/[C@@H]1[C@H]2C/C(=C/CCCC(=O)O)C[C@H]2C[C@H]1O` (stereo not given in full), the max response was 11.1%.

Regarding `COC[C@H](c1ccc(C(F)(F)F)cc1)N1CCN(C2(C)CCN(C(=O)c3c(C)ncnc3C)CC2)C[C@H]1C`, the max response is -5.74%.

As for `CCCOc1ccc2nc(NC(=O)OC)sc2c1`, the max response was -5%.

Turning to `CCC(=O)O`, the max response was -11.8%.

On to `CC(=O)OC[C@H]1O[C@@H](O[C@H]2[C@H](O)[C@@H](OC(=O)c3ccccc3C(=O)O)[C@H](O)O[C@@H]2COC(C)=O)[C@H](O)[C@@H](OC(=O)c2ccccc2C(=O)O)[C@@H]1O`, for which the max response is -3.61%.

As to `COc1ccc(CCNCC(O)COc2cccc(C)c2)cc1OC` (stereo not given), the max response is 11.3%.

In the case of `Cc1c(O)cc2c(c1C)O[C@](C)(CCC[C@H](C)CCC[C@H](C)CCCC(C)C)CC2`, the max response was -0.611%.

For `CCCCC(=O)O`, the max response is -7.14% and 15.8%.

Regarding `COCC1=C(C(=O)OC(C)OC(=O)OC(C)C)N2C(=O)[C@@H](NC(=O)/C(=N\OC)c3csc(N)n3)[C@H]2SC1` (stereo not given in full), the max response is -2.17% and -16.2%.

Turning to `CCCCCCCC/C=C\CCCCCCCC(=O)OC[C@@H](O)[C@H]1OC[C@H](O)[C@H]1O`, the max response is -9.22%.

As for `COc1cc2c(c(OC)c1OC)-c1c(cc3c(c1OC)OCO3)C[C@@H](C)[C@](C)(O)C2`, the max response was 3.46% and 15.8%.

In the case of `O=C(OCCO)c1ccccc1O`, the max response is 18.8%.

`CCCCCCCCCCCCCCCC(=O)OCCC1CCN(CCCN2c3ccccc3Sc3ccc(S(=O)(=O)N(C)C)cc32)CC1`: the max response is -11.1%.

As to `O=[N+]([O-])c1ccc(Oc2ccc(N=C=S)cc2)cc1`, the max response is 16.5%.

For the compound `CCOC(=O)Cc1cccc(-c2cc(CCCCCCc3ccc(O[C@H]4O[C@H](COC(C)=O)[C@@H](OC(C)=O)[C@H](OC(C)=O)[C@@H]4OC(C)=O)c(-c4cccc(CC(=O)OCC)c4)c3)ccc2O[C@H]2O[C@H](COC(C)=O)[C@@H](OC(C)=O)[C@H](OC(C)=O)[C@@H]2OC(C)=O)c1`, the max response was -24.7%.

On to `CCCCCCCCCCCCCCCC(=O)OC[C@H](O)[C@H]1OC(=O)C(O)=C1O`, for which the max response is 0.191%.
